Records with an inconclusive call do not appear. The source made the active and inactive calls. Unless noted, calls come from the whole dose curve.

Here are results for 7 compounds from PubChem BioAssay (Tox21).

Experiment [1] in a line: qHTS assay to identify small molecule antagonists of the sonic hedgehog signaling (Shh) pathway (AID 1259369). Note: nearly all actives have a fitted effect of over 45% in size. Note: potency is the fitted concentration of half-maximal effect. Put shortly: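 Stable Gli1-Luc reporter NIH/3T3 clone; quantitative HTS in stimulated mode with conditioned medium. Luminescence measured after 24hr compound treatment at 37 C.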
Background: Quantitative high-throughput screening tests each substance at several concentrations.

Experiment [2] concerns the target Estrogen receptor beta (Homo sapiens) (UniProt Q92731). The experiment in a line: qHTS assay to identify small molecule agonists of the estrogen receptor beta (ER-beta) signaling pathway (AID 1259377; active = well fitted activation curve with a large enough effect in the signal ratio in the repeat runs, not every such curve was filed as active; the % refers to the signal ratio). Put shortly: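 HEK293T ER-beta-UAS-bla; 2% charcoal-stripped FBS; cells pre-incubated 6 hr, compound 16 hr, 37C/5% CO2; LiveBLAzer B/G FRET substrate 2 h RT; fluorescence intensity read.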

Experiment [3] has the same target. Nature of the experiment: qHTS assay to identify small molecule antagonists of the estrogen receptor beta (ER-beta) signaling pathway (AID 1259378; active = well fitted inhibition curve with a large enough effect in the signal ratio in the repeat runs, not every such curve was filed as active; the % refers to the signal ratio; note: potency is the fitted concentration of half-maximal effect). Put shortly: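 Antagonist mode: compounds added to beta-lactamase reporter HEK293T ER-beta-UAS cells stimulated with E2 (1nM final), 16 hr at 37C. LiveBLAzer B/G FRET substrate, 2 hours room temperature, fluorescence read-out.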

The nature of experiment [4]: qHTS assay to identify small molecule agonists of the androgen receptor (AR) signaling pathway in the presence of an antagonist - cell viability counter screen (AID 1259379; active = well fitted curve in the direction sought with a large enough effect in the repeat runs; an effect the other way counts as inactive or inconclusive; note: nearly all actives have a fitted effect of over 25% in size; note: potency is the fitted concentration of half-maximal effect). Put shortly:
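Nilutamide-containing (3.0uM final) MDA-kb2 cultures, 3,000 cells/well, were treated with compounds across 15 concentrations. After 16 hr at 37C with no CO2, cell viability was determined by CellTiter-Fluor fluorescence in the luciferase assay wells.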

The nature of experiment [5]: qHTS assay to identify small molecule agonists of the estrogen receptor beta (ER-beta) signaling pathway - cell viability counter screen (AID 1259380; active = well fitted curve in the direction sought with a large enough effect in the repeat runs; an effect the other way counts as inactive or inconclusive; note: nearly all actives have a fitted effect of over 30% in size; note: potency is the fitted concentration of half-maximal effect). The gist of the method: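 Steps: plate ER-beta-UAS-bla HEK293T cells, rest 6 hr; add compounds in DMSO; incubate 16 hr at 37C, 5% CO2; add FRET substrate 2 hr; add CellTiter-Glo, wait 30 min at room temperature; read luminescence.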

Experiment [6] is described as follows: qHTS assay to identify small molecule antagonists of the estrogen receptor beta (ER-beta) signaling pathway - cell viability counter screen (AID 1259382; active = well fitted curve in the direction sought with a large enough effect in the repeat runs; an effect the other way counts as inactive or inconclusive; note: nearly all actives have a fitted effect of over 55% in size; note: potency is the fitted concentration of half-maximal effect). The gist of the method:
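Viability is scored by CellTiter-Glo luminescence (30 min, room temperature) in ER-beta-UAS-bla HEK293T wells already read for reporter fluorescence. Compound exposure lasts 16 hr at 37C alongside 1nM 17-beta-estradiol in charcoal-stripped serum medium.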

The target of experiment [7] is Estrogen receptor (Homo sapiens) (UniProt P03372). Nature of the experiment: qHTS assay to identify small molecule agonists of the estrogen receptor alpha (ER-alpha) signaling pathway in the presence of an antagonist (AID 1259383). Note: top concentration of the series differs between compounds; nearly all actives have a fitted effect of over 15% in size. The gist of the method:
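Readout was ERE-driven luciferase luminescence in VM7Luc4E2 cells, which express full-length ER-alpha endogenously. Compounds were tested at 15 concentrations for 22hr alongside 10.0nM ICI-182,780 (final concentration).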

Experiment [8] can be described thus: qHTS assay to identify small molecule agonists or antagonists of the thyroid stimulating hormone receptor (TSHR) signaling pathway - wild type cell line counter screen (AID 1259384). Put shortly: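 Counter screen in untransfected Hek293: compounds (15-point titration, triplicate) plus phosphodiesterase inhibitor Ro20-1724 added after 18 h plating; 30 min RT. Intracellular cAMP via competitive d2/cryptate immunoassay, 1 h incubation.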

Experiment [9] addresses Thyrotropin receptor (Homo sapiens) (UniProt P16473). The experiment in a line: qHTS assay to identify small molecule antagonists of the thyroid stimulating hormone receptor (TSHR) signaling pathway (AID 1259385). Note: nearly all actives have a fitted effect of over 20% in size. Note: potency is the fitted concentration of half-maximal effect. The gist of the method: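 Antagonist mode: compound-treated TSHR-expressing HEK293 cells were stimulated with 1.5 ng/mL TSH (final) in presence of Ro20-1724 for 30 min at RT. HTRF cAMP detection after 1 h; each compound tested at 15 concentrations, triplicate.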

Experiment [10] has as its target Progesterone receptor (Homo sapiens) (UniProt P06401). The experiment in a line: qHTS assay to identify small molecule agonists of the progesterone receptor (PR) signaling pathway (AID 1346784). Note: nearly all actives have a fitted effect of over 30% in size. The gist of the method: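 Beta-lactamase reporter read-out: after 16 hr compound treatment at 37C and a further 2 hr at room temperature with LiveBLAzer B/G FRET substrate, fluorescence was measured in PR-UAS-bla HEK 293T cells grown in 2% charcoal-stripped serum.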

Experiment [11] has the same target. The experiment in a line: qHTS assay to identify small molecule antagonists of the progesterone receptor (PR) signaling pathway (AID 1346795; active = well fitted inhibition curve with a large enough effect in the signal ratio in the repeat runs, not every such curve was filed as active; the % refers to the signal ratio; note: potency is the fitted concentration of half-maximal effect). Put shortly:
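Read-out is fluorescence from the LiveBLAzer B/G FRET substrate, cleaved by a UAS-controlled beta-lactamase in PR-UAS-bla HEK293T cells after 16 hr exposure to compound plus 1 nM promegestone (final), followed by 2 hr at room temperature.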

Experiment [12] can be described thus: qHTS assay to identify small molecule agonists of the progesterone receptor (PR) signaling pathway - cell viability counter screen (AID 1346799). Note: nearly all actives have a fitted effect of over 45% in size. Note: potency is the fitted concentration of half-maximal effect. The gist of the method:
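Luminescence from CellTiter-Glo, added after the beta-lactamase FRET read in the same wells, gave cytotoxicity in PR-UAS-bla HEK293T cells treated with compounds for 16 hr at 37C.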

A short description of experiment [13]: qHTS assay to identify small molecule antagonists of the TGF-beta/Smad signaling pathway - cell viability counter screen (AID 1346824; active = well fitted curve in the direction sought with a large enough effect in the repeat runs; an effect the other way counts as inactive or inconclusive; note: nearly all actives have a fitted effect of over 50% in size; note: potency is the fitted concentration of half-maximal effect). Put shortly:
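Cytotoxicity counter-screen run in the same wells as the beta-lactamase Smad reporter read: CellTiter-Glo luminescence after 30 min at room temperature. HEK 293T SBE-bla cells had 5 hr compound exposure at 37 C with TGF-beta1 (0.25 ng/mL stock).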

The nature of experiment [14]: qHTS assay to identify small molecule agonists of the TGF-beta/Smad signaling pathway - cell viability counter screen (AID 1346829; active = well fitted curve in the direction sought with a large enough effect in the repeat runs; an effect the other way counts as inactive or inconclusive; note: top concentration of the series differs between compounds; nearly all actives have a fitted effect of over 45% in size). Put shortly: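 HEK 293T SBE-bla line, 5 hr compound exposure at 37 C, multiplexed CellTiter-Glo viability read by luminescence.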
Experiment [15] is described as follows: qHTS assay to identify small molecule agonists of the TGF-beta/Smad signaling pathway (AID 1346859; active = well fitted activation curve with a large enough effect in the signal ratio in the repeat runs, not every such curve was filed as active; the % refers to the signal ratio; note: series mostly up to about 77 µM). Put shortly: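 SBE-bla HEK 293T, 4,000 cells/well, plated o/n; cpd in DMSO, 5 hr, 37 C/5% CO2; B/G FRET substrate 2 hr RT; ex 405, em 460/530 nm.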
The target in experiment [16] is Thyrotropin-releasing hormone receptor (Homo sapiens) (UniProt P34981). Nature of the experiment: qHTS assay to identify small molecule antagonists of the thyrotropin-releasing hormone receptor (TRHR) signaling pathway (AID 1346877; active = well fitted inhibition curve with a large enough effect in the repeat runs, not every such curve was filed as active; note: series mostly up to about 51 µM). The gist of the method:
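Kinetic fluorescence (3 min, 1 s resolution) following stimulation with TRH at 1 nM final; HEK293 cells bearing human TRHR; 5 min compound preincubation at RT; concentration-response over 15 points, triplicates.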

Experiment [17] shares this target. The experiment in a line: qHTS assay to identify small molecule agonists of the thyrotropin-releasing hormone receptor (TRHR) signaling pathway (AID 1346891). Note: series mostly up to about 58 µM. The gist of the method:
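Intracellular calcium rise, read as fluorescence every second for 3 min, served as the agonist signal in dye-loaded HEK293 cells expressing TRHR; each compound ran at 15 concentrations in triplicate.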

Experiment [18] can be described thus: qHTS assay to identify small molecule agonists of the estrogen receptor alpha (ER-alpha) signaling pathway in the presence of an antagonist - cell viability counter screen (AID 1259386; active = well fitted curve in the direction sought with a large enough effect in the repeat runs; an effect the other way counts as inactive or inconclusive;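 note: series mostly up to about 92 µM; cells exposed to compounds for 22 h at 37 °C before the viability read; nearly all actives have a fitted effect of over 30% in size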). The gist of the method: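 In this counter screen, compound effects on VM7Luc4E2 viability were tested in the presence of the antagonist ICI-182,780 at 10.0nM final. Compounds were dosed at 15 concentrations, exposure lasted 22hr, and the CellTiter-Fluor signal was read.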

The nature of experiment [19]: qHTS assay to identify small molecule antagonists of the progesterone receptor (PR) signaling pathway - cell viability counter screen (AID 1346798; active = well fitted curve in the direction sought with a large enough effect in the repeat runs; an effect the other way counts as inactive or inconclusive;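 note: HEK293T PR-UAS-bla cells stimulated with the agonist R5020; series mostly up to about 92 µM; nearly all actives have a fitted effect of over 50% in size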). Put shortly:
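HEK293T PR-UAS-bla, 2% charcoal-stripped FBS; 4 hr pre-plate; cpd + R5020, 16 h 37C; LiveBLAzer read first; then CellTiter-Glo 30 min RT, luminescence.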

Experiment [20] addresses Androgen receptor (Homo sapiens) (UniProt P10275). Nature of the experiment: qHTS assay to identify small molecule agonists of the androgen receptor (AR) signaling pathway in the presence of an antagonist (AID 1259381). Note: nearly all actives have a fitted effect of over 15% in size. Put shortly:
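Reporter-gene luminescence from MDA-kb2 cells exposed 16hr at 37C (0% CO2) to 15-point compound titrations with 3.0uM final nilutamide as AR antagonist.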

Chain of Thyrotropin receptor (Homo sapiens) (P16473 whole entry, looked up): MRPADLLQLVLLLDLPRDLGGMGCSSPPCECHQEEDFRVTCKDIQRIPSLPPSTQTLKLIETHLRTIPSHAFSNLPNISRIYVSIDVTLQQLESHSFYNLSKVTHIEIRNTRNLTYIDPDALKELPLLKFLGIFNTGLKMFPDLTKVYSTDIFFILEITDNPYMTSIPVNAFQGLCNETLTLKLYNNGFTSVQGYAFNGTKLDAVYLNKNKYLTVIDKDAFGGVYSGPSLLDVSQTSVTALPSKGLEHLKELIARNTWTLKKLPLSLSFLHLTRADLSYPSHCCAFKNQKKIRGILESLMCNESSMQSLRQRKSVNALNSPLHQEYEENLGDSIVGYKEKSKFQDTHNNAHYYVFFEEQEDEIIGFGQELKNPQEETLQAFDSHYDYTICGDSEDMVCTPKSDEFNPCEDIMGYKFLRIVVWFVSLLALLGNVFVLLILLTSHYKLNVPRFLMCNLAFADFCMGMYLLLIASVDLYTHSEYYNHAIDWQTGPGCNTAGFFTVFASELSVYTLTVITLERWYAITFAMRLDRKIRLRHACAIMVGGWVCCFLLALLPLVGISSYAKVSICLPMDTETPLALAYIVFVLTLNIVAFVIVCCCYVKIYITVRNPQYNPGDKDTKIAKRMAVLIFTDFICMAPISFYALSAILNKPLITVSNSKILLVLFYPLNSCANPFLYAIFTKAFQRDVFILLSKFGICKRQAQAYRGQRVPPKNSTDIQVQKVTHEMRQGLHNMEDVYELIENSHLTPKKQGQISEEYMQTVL
Chain of Estrogen receptor (Homo sapiens) (P03372 whole entry, looked up): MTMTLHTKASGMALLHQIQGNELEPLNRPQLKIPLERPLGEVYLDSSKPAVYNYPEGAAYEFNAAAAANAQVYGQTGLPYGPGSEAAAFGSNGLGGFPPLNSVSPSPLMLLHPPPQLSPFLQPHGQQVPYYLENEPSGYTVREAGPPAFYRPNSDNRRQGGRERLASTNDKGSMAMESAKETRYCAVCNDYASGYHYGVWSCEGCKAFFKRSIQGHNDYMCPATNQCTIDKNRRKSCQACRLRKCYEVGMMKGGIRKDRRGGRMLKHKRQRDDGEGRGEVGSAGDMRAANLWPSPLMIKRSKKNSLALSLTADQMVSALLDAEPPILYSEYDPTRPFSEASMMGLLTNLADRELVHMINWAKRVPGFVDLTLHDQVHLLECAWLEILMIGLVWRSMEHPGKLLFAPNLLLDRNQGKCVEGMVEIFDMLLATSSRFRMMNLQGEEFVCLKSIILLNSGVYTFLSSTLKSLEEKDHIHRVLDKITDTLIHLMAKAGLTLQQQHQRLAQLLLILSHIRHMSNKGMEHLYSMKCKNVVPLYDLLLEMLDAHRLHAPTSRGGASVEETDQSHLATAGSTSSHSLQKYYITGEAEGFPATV
Chain of Estrogen receptor beta (Homo sapiens) (Q92731 whole entry, looked up): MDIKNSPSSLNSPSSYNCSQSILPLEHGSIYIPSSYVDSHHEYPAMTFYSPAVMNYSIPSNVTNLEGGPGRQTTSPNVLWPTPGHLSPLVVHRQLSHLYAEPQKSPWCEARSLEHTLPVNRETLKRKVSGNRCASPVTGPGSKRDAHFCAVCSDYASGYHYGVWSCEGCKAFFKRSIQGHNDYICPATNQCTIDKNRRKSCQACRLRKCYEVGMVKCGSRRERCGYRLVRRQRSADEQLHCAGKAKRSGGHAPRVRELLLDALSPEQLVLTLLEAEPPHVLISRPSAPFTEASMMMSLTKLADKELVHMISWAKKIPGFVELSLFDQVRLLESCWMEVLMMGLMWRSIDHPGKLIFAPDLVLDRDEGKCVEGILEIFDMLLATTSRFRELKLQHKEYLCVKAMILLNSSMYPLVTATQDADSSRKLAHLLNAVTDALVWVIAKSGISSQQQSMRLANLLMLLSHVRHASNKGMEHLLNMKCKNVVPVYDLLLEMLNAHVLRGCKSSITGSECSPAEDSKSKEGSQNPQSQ
Chain of Thyrotropin-releasing hormone receptor (Homo sapiens) (P34981 whole entry, looked up): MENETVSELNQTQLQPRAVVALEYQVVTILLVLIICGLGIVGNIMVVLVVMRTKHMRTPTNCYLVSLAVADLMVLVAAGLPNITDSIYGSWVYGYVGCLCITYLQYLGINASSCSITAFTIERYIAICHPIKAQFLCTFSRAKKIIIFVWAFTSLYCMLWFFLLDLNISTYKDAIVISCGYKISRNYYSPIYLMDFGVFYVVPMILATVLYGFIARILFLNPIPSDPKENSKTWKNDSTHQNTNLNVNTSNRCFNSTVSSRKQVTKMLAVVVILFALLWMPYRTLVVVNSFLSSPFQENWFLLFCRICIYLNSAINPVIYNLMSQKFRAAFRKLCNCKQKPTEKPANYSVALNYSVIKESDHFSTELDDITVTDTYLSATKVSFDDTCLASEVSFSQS
Chain of Progesterone receptor (Homo sapiens) (P06401 whole entry, looked up): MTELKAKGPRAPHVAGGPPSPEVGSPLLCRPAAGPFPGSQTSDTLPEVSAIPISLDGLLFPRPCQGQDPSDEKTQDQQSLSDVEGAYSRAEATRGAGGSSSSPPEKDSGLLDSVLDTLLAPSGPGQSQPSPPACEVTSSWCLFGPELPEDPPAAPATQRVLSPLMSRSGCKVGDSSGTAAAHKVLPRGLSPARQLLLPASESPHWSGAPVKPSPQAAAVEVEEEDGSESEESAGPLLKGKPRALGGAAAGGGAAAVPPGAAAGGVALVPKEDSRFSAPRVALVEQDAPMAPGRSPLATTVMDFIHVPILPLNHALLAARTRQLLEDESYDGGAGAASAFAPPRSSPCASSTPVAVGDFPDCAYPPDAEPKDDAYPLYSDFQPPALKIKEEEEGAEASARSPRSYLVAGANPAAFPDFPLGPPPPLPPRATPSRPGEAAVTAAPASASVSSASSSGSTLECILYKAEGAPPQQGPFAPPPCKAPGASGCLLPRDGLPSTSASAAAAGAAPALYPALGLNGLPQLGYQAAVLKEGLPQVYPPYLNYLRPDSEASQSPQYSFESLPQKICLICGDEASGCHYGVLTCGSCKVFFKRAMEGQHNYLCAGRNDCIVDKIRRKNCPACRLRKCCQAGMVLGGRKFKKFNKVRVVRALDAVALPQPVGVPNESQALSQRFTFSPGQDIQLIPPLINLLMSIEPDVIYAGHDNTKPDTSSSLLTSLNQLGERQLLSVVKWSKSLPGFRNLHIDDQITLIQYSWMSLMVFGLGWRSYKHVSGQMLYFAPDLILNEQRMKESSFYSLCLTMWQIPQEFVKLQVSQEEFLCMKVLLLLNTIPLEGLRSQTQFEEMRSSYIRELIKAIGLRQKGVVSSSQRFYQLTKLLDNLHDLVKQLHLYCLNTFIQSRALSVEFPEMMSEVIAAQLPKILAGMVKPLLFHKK
Chain of Androgen receptor (Homo sapiens) (P10275 whole entry, looked up): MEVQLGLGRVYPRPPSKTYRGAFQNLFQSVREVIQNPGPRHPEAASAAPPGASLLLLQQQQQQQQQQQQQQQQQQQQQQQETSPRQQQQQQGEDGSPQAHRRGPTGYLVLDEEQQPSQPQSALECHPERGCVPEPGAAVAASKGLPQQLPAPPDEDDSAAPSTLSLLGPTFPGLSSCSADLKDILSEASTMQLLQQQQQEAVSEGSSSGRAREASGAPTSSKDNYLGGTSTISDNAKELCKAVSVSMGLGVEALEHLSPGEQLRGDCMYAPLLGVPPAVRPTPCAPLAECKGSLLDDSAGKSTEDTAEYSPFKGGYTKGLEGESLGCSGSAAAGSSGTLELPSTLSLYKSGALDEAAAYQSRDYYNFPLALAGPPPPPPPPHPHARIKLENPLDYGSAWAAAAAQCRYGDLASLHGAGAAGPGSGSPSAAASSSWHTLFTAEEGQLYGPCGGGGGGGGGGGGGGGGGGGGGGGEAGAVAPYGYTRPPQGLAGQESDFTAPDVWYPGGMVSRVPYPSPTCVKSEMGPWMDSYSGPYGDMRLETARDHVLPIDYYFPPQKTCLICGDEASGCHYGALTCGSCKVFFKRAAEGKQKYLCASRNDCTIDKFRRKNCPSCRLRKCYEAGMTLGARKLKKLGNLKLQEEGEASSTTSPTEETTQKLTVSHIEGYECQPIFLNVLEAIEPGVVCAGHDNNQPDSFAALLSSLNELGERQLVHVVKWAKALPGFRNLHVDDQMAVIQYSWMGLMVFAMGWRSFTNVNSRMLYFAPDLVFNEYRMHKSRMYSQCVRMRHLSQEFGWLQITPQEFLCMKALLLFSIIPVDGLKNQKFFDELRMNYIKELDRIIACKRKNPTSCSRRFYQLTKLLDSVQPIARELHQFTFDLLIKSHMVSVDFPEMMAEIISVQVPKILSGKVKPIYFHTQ

In the case of `ClCCN1CCOCC1`, the Potency result in experiment [1], in experiment [2], in experiment [3], in experiment [4], in experiment [5] and in experiment [6] was “inactive” in each case. In addition, the Potency entry in [7], in [9], in experiment [10], in experiment [11], in experiment [12] and in experiment [13] was “inactive” throughout. Moreover, the Potency result in experiment [14], in [16] and in [17] was “inactive” throughout. Moreover, the outcome in experiment [8] and in experiment [15] was inactive.
For `CCCCCCCCCCCCCCC(Br)C(=O)O` (stereo not given), the Potency result in experiment [1], in experiment [2], in experiment [3], in experiment [4], in [6] and in experiment [7] was “inactive” each time. In addition, the Potency entry in experiment [18], in experiment [10], in experiment [19], in experiment [13], in experiment [14] and in experiment [16] was “inactive” throughout. The Potency result in experiment [17] is “inactive”. Also, in [15], the result was inactive.
As for `CC(C)C1CCC(Cc2ccc(Cl)cc2)C1(O)Cn1cncn1` (stereo not given), the Potency in [1] is 17.1 µM (active); in [3] it was 24.1 µM (active); in [5], 67.9 µM (active); in experiment [6] it was 67.9 µM (active); in experiment [13] it was 54.4 µM (active). For the same compound, the Potency result in experiment [2] and in experiment [7] was “inactive” each time. Also, the result in experiment [8] was inactive.
As to `CCc1nn(C)c(C(=O)NCc2ccc(C(C)(C)C)cc2)c1Cl`, the Potency in experiment [1] is 0.0386 µM (active); in [3] it was 24.3 µM (active); in experiment [4], 0.306 µM (active); in experiment [5], 54.5 µM (active); in experiment [9], 61.1 µM (active); in experiment [12], 54.5 µM (active). The Potency in [13] was 0.389 µM (active). For the same compound, the Potency result in experiment [2], in [7] and in experiment [16] was “inactive” each time. For the same compound, the compound was called inactive in experiment [8] and in experiment [15].
With `Cc1cccc(OP(=O)(Oc2cccc(C)c2)Oc2cccc(C)c2)c1`, the Potency result in experiment [1], in experiment [2], in experiment [3], in experiment [4], in experiment [5] and in [20] was “inactive” in each case. The Potency entry in experiment [9], in experiment [18], in experiment [10], in [19], in experiment [12] and in [13] was “inactive” in each case. The Potency entry in [14], in experiment [16] and in experiment [17] was “inactive” each time. The Potency in [11] was 43.3 µM (active). In [15], the compound was called inactive.
As for `CCOP(=S)(OCC)SCS(=O)(=O)CC`, the Potency entry in experiment [1], in [2], in experiment [3], in experiment [4], in experiment [5] and in [20] was “inactive” throughout. The Potency result in experiment [6], in experiment [7], in [9], in [10], in [11] and in experiment [19] was “inactive” throughout. The Potency result in [14], in experiment [16] and in experiment [17] was “inactive” in each case. The compound was called inactive in experiment [8] and in experiment [15].
As to `CC(C)OC(=O)C(O)(c1ccc(Cl)cc1)c1ccc(Cl)cc1`, the Potency in experiment [1] was 54.5 µM (active); in experiment [3], 30.6 µM (active). Further, the Potency result in [2], in experiment [4], in [5], in [6], in [7] and in experiment [9] was “inactive” each time. Besides, the Potency result in experiment [19], in experiment [13], in experiment [14], in experiment [16] and in experiment [17] was “inactive” in each case. Also, the call in experiment [8] and in experiment [15] was inactive.
